These results are taken from PubChem BioAssay (EPA / NIEHS).

The structures appear in SMILES notation. Values joined by “and” are separate entries in the source; they are usually repeats but may differ in a detail not shown here. Identical values can stand only once. Records with an inconclusive call do not appear. Active and inactive are the calls of the source. How the source made its calls, unless noted: active means hit-call score of the fitted dose curve at least 0.9, where 1 is the maximum; inconclusive means response in the unintended direction; inactive means score below 0.9.

The subject of test [1] is Thyroperoxidase (TPO), gene 54314. Nature of the test: CCTE_Simmons_AUR_rTPO: CCTE's Amplex UltraRed Assay for Thyroperoxidase (TPO) Inhibition, Simmons Lab (AID 2283662).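 On AC50: potency for loss of signal meaning inhibition of peroxidase activity.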 In short, it runs like this: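 Rat thyroid microsomes (5 ug protein) with 25 uM Amplex UltraRed and 300 uM H2O2 in 200 mM phosphate buffer, 30 min at 37C in dark; fluorescence 544/590 nm. Eight concentrations, 5 nM–87.5 uM final, 0.5% DMSO, triplicate biological replicates.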

A short description of test [2]: CCTE_Simmons_CellTiterGLO_HEK293T: Viability Assessment in CCTE's Assays for Thyroperoxidase (TPO) Inhibition, Simmons Lab (AID 2283665).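 On AC50: cells exposed to compound for 24 h before readout; actives reduce ATP signal below DMSO vehicle meaning cytotoxicity.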 In short, it runs like this:
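Luciferase-coupled ATP content after 24 h exposure gives viability; 8-point series from 5 nM to 87.5 uM final in 0.5% DMSO. Human HEK293T cells, 1% FBS medium, three biological replicates, dichlone positive control.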
Background: Cellular ATP, detected with luciferase, serves as a proxy for viable cell number.

Test [3] can be described thus: Tanguay_ZF_120hpf_PFIN_legacy: (Legacy) Oregon State University Tanguay Lab 120 Hour Post-fertilization zebrafish Assay for Pectoral Fin Malformation (AID 2283648).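 Further: each larva judged yes or no for fin defect by brightfield with dead larvae skipped.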 In short, it runs like this:
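Binary pectoral fin malformation call at 120 hpf by brightfield microscopy; 5D wild-type zebrafish, chorion removed at 4 hpf, one embryo per well from 6 hpf, static exposure at 28C; DMSO (0.64% final) as baseline.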

Test [4] is described as follows: Tanguay_ZF_120hpf_CFIN_legacy: (Legacy) Oregon State University Tanguay Lab 120 Hour Post-fertilization zebrafish Assay for Caudal Fin Malformation (AID 2283649). In short, it runs like this:
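Tropical 5D wild-type embryos, dechorionated with pronase at 4 hpf, were placed singly in wells at 6 hpf and statically exposed to compound at 28C until 120 hpf (0.64% DMSO). Caudal fin malformation was scored present/absent by brightfield microscopy.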

Test [5] in a line: Tanguay_ZF_120hpf_PIG_legacy: (Legacy) Oregon State University Tanguay Lab 120 Hour Post-fertilization zebrafish Assay for Pigmentation Malformation (AID 2283650). In a few lines: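 Brightfield scoring of pigmentation malformation at 120 hpf, recorded as binary present/absent per larva. Exposure: dechorionated 5D wild-type embryos, one per well, static from 6 hpf at 28C, final DMSO 0.64% (vol/vol). Dead embryos not scored.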

Test [6] is described as follows: Tanguay_ZF_120hpf_SWIM_legacy: (Legacy) Oregon State University Tanguay Lab 120 Hour Post-fertilization zebrafish Assay for Swim Bladder Malformation (AID 2283654).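 Further: swim bladder malformation in each larva scored yes or no under brightfield.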 In short, it runs like this: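 Tropical 5D embryos dechorionated at 4 hpf; 1 embryo/well from 6 hpf; static, sealed, dark exposure at 28C until 120 hpf; final DMSO 0.64%; 5uM trimethyltin chloride positive control; swim bladder defect recorded yes/no; dead embryos not scored.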

Test [7] is described as follows: Tanguay_ZF_120hpf_TRUN_legacy: (Legacy) Oregon State University Tanguay Lab 120 Hour Post-fertilization zebrafish Assay for Truncated Body (AID 2283655). The method, then: Tanguay_ZF_120hpf_legacy is a whole embryo, multiplexed endpoint assay using zebrafish larvae exposed for 120 hours post fertilization on a 96-well plate.Tanguay_ZF_120hpf_TRUN_legacy is one of one assay component(s) measured or calculated from the Tanguay_ZF_120hpf_legacy assay. It is designed to make measurements of zebrafish development as detected with brightfield microscopy of developing zebrafish embryos.Data from the assay component Tanguay_ZF_120hpf_TRUN_legacy was analyzed into 1 assay endpoints. This assay endpoint, Tanguay_ZF_120hpf_TRUN_legacy, was analyzed in the positive analysis fitting direction relative to DMSO as the negative control and baseline of activity. […]
Zebrafish husbandry: Tropical 5D wild-type adult zebrafish were housed in at an approximate density of 1000 per 100 gallon tank at the Sinnhuber Aquatic Research Laboratory, Oregon State University, Corvallis, OR. […] At 24 hpf, embryos were assessed for photomotor response using a custom photomotor response analysis tool (PRAT) and for developmental toxicity endpoints (MO24: mortality at 24 hpf, DP: developmental progression, SM: spontaneous movement, and NC: notochord distortion). At 120 hpf, locomotor activity was measured using Viewpoint Zebralab and assessed for 18 endpoints. […] If mortality occurred for an embryo (at either 24 or 120 hpf), the non-mortality endpoints were not measured.

A short description of test [8]: Tanguay_ZF_120hpf_NC_legacy: (Legacy) Oregon State University Tanguay Lab 120 Hour Post-fertilization zebrafish Assay for Notochord and Tail Malformation (AID 2283656). In short, it runs like this:
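Binary scoring of notochord distortion by brightfield microscopy; embryos dying were not scored. Wild-type Tropical 5D embryos, chorion removed, exposed singly and statically from 6 to 120 hpf, 28C, sealed, 0.64% DMSO.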

Test [9] is described as follows: Tanguay_ZF_120hpf_TR_legacy: (Legacy) Oregon State University Tanguay Lab 120 Hour Post-fertilization zebrafish Assay for Touch Response (AID 2283667). In a few lines: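 Binary touch-response call at 120 hpf, analysed as gain of signal versus DMSO baseline. Wild-type 5D larvae, static exposure at 28C, 0.64% DMSO final; 5uM trimethyltin chloride as positive control.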

Test [10] is described as follows: STM_H9_OrnithineISnorm_perc: Stemina devTOX quickPredict H9 human embryonic stem cell (hESC)-based Assay for Ornithine (ORN) Metabolite Biomarker, Normalized (AID 2283712; active means hit-call score of the fitted dose curve at least 0.9, where 1 is the maximum; inactive means score below 0.9;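 further: ornithine released into spent medium during last day measured by mass spectrometry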). From the text:
STM_H9_secretome utilizes undifferentiated H9 cells to measure relative changes in two metabolites, ornithine (ORN) and cystine (CYSS) in the secretome, targeting a critical drop in the ORN/CYSS ratio as a biomarker for developmental toxicity.STM_H9_OrnithineISnorm is one of 10 components calculated in the STM_H9_secretome assay. It measures the integrated area of the endogenous ornithine normalized to the spiked-in isotopically labeled standard and to the median value of the 0.1% DMSO neutral control treatment using UPLC-HRMS technology.Data from the assay component STM_H9_OrnithineISnorm_perc was analyzed at the assay endpoint STM_H9_OrnithineISnorm_perc in the positive analysis fitting direction relative to DMSO as the negative control and baseline of activity. […]
H9 hESCs maintained in a pluripotent state were exposed to test compound for 72h with chemical replenishment with media replacement every 24h. Cell-conditioned media from the final 24-h treatment period was collected for analysis of the targeted biomarker, and cell viability of the corresponding cell layer was assessed. […] Cell viability was measured using the CellTiter-Fluor assay (Promega, Madison, Wisconsin) based on proteolytic cleavage of a substrate to fluorescent signal proportional to the number of living cells. […]

As for `Nc1ccc2cc(S(=O)(=O)O)cc(O)c2c1N=Nc1ccccc1C(F)(F)F`, the AC50 was 20.2 µM (active) in [1] and 31.1 µM (active) in test [2].

Regarding `Oc1ccc2cc(SSc3ccc4cc(O)ccc4c3)ccc2c1`, the AC50 in [1] is 2.45 µM (active); in test [2], 74.3 µM (active).

For `CCCCCCCCC=CCCCCCCCC1=NCCN1CCO`, the AC50 in [1] was 37.9 µM (active) and 8.64 µM (active); in test [2], 14 µM (active) and 13.8 µM (active).

With `COc1ccc(N=Nc2cc(C)c(N=Nc3ccc(S(=O)(=O)O)cc3)cc2OC)cc1`, the concentration at half-maximal activity (AC50) in test [1] was 53.9 µM (active); in test [2], 77.9 µM (active).

With `O=C(O)CCCCCCCCC(=O)O`, the result in [1] and in [2] was inactive.

Take `CCCCCC(C=O)=Cc1ccccc1`: the results for the AC50 in test [1] and in [2] were 19.4 µM (active) and 88.1 µM (active), respectively.

Turning to `O=C(O)c1ccc(O)cc1`, the AC50 in [1] is 35.3 µM (active). Moreover, in test [2], the molecule was classed as inactive.

Turning to `CN(C)c1cccc(O)c1`, the AC50 in test [1] was 1.34 µM (active). Besides, in [2], the result was inactive.

As for `CCCCCCCCCCCCCCN(CCO)CCO`, the values for the AC50 in [1] and in test [2] were 44.8 µM (active) and 21.4 µM (active), respectively.

In the case of `CC(CN=Cc1ccccc1O)N=Cc1ccccc1O` (configuration not stated), in test [1], the AC50 is 26 µM (active).

Turning to `CCc1ccc(O)cc1`, in test [1], the outcome was inactive.

Take `CCOc1ccc(N=Nc2ccc(C=Cc3ccc(N=Nc4ccc(OCC)cc4)cc3S(=O)(=O)O)c(S(=O)(=O)O)c2)cc1`: the AC50 in test [1] was 30.2 µM (active); in test [2] it was 89.1 µM (active).

As for `CCOc1ccccc1O`, in [1], the AC50 was 19.1 µM (active).

As to `CS(=O)(=O)OCCCCOS(C)(=O)=O`, the result in [3], in test [4], in test [5], in test [6], in test [7] and in test [2] was inactive. The molecule was called inactive in test [9]. Also, the AC50 is 47.1 µM (active) in test [8], 30.6 µM (active) in test [1] and 36.3 µM (active) in test [10].

On to `O=C(Nc1ccc2c(O)c(N=Nc3ccc(N=Nc4ccc(S(=O)(=O)O)cc4)cc3)c(S(=O)(=O)O)cc2c1)c1ccccc1`, for which the results for the AC50 in [1] and in [2] were 32.7 µM (active) and 14.4 µM (active), respectively.

For the molecule `CC(C)CCCCCCCCCCCCCCC(=O)O`, the AC50 in test [1] is 43.8 µM (active).

On to `CSCCC=O`, for which the AC50 in [1] was 43.8 µM (active).

As for `[O-]n1ccccc1=S.[O-]n1ccccc1=S.[Zn+2]`, the AC50 in test [1] was 3.72 µM (active); in test [2], 2.57 µM (active).

Consider `C=C1CC[C@H](O)C/C1=C/C=C1\CCC[C@]2(C)[C@@H]([C@H](C)/C=C/[C@H](C)C(C)C)CC[C@@H]12`, for which the AC50 in test [1] is 41.3 µM (active); in [2], 78.7 µM (active).

In the case of `CCc1cc(Cc2cc(CC)cc(C(C)(C)C)c2O)c(O)c(C(C)(C)C)c1`, the results for the AC50 in test [1] and in test [2] were 1.8 µM (active) and 11.1 µM (active), respectively.

Regarding `Cc1cc(C)nc(NS(=O)(=O)c2ccc(N)cc2)n1`, in test [1], the AC50 was 14.3 µM (active).

In the case of `CCOC(=O)c1ccc(N)cc1`, the values for the AC50 in [1] and in test [2] were 22.2 µM (active) and 21.1 µM (active), respectively.

With `O=C1OC[C@H](Cc2cccc(O)c2)[C@H]1Cc1cccc(O)c1`, the AC50 in test [1] was 7.74 µM (active).

In the case of `Cc1ccc(S(=O)(=O)Oc2ccc(N=Nc3ccc(-c4ccc(N=Nc5c(O)ccc6cc(S(=O)(=O)O)cc(S(=O)(=O)O)c56)c(C)c4)cc3C)cc2)cc1`, the AC50 in [1] was 18.2 µM (active); in test [2], 18.3 µM (active).

Consider `CC(C)NCC(O)COc1ccc(CC(N)=O)cc1` (configuration not stated), for which the molecule was called inactive in test [1].

As to `COc1ccccc1N=Nc1c(S(=O)(=O)O)cc2cc(S(=O)(=O)O)cc(NC(C)=O)c2c1O`, the AC50 is 34.8 µM (active) in [1] and 12.2 µM (active) in test [2].

For `Cc1cc(S(=O)(=O)O)ccc1N=Nc1c(O)ccc2ccccc12`, the values for the AC50 in test [1] and in [2] were 35 µM (active) and 24 µM (active), respectively.

As to `CCCCCCCCc1ccc(S(=O)(=O)O)cc1`, the AC50 in test [1] is 43.8 µM (active); in test [2], 83.5 µM (active).

`O=c1c(O)c(-c2ccc(O)cc2)oc2cc(O)cc(O)c12`: the AC50 in test [1] is 0.0805 µM (active). In addition, in [2], the result was inactive.

As for `CCc1cc(C(C)(C)C)c(O)c(C(C)(C)C)c1`, the concentration at half-maximal activity (AC50) in test [1] is 4.83 µM (active); in test [2], 24.3 µM (active).

For the molecule `CCCCC(CC)COC(=O)c1ccc(O)cc1` (configuration not stated), the AC50 was 44.7 µM (active) in test [1] and 24.7 µM (active) in test [2].

Usually AC50 stands for the concentration at which the activity in the assay is half-maximal.
